# Measurements as given in PubChem BioAssay AID504861 (Broad Institute, 2011).
# In all, about 1,200 compounds went through this assay and about 290 (24%) were called active. Another 3% or so got no clear call; they are omitted.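 Rule for the calls: active = compounds lowering cell viability signal with fitted half-maximal concentration at most ten times their highest tested concentration; inconclusive = flat fit with 30 to 70% signal loss, or poor fit; inactive = the rest.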 The list is a sample of the results. Measured potencies and affinities stand elsewhere.
# Assay: HEK293T cell viability reduction, dose response, cytotoxicity control for LMP1 NF-kB inhibitor project, CellTiter-Glo luminescence, cherry-picks (AID 504861)
# Details: CellTiter-Glo ATP luminescence, 48 h; series mostly up to 26 µM
row,Structure (SMILES),outcome
1,O=C(O)c1ccc(C=NN=C2c3ccccc3-c3ccccc32)cc1,inactive
2,Cc1ccc(CCNC(=O)CCc2nc3ccccc3[nH]2)cc1,inactive
3,CCn1c2ccccc2c2cc(/C=N/n3c(-c4cc(C)[nH]n4)n[nH]c3=S)ccc21,inactive
4,O=C(O)c1cn2c3c(ccc(Cl)c3c1=O)OCC2,inactive
5,S=c1[nH]nc(C2CCCCC2)n1/N=C/c1ccncc1,inactive
6,CCN(CC)S(=O)(=O)c1ccc(N/N=C/c2ccc(O)cc2O)nc1,inactive
7,CCN(CC)S(=O)(=O)c1ccc(N=NC2=C(O)CCCC2=O)cc1,inactive
8,COC(=O)C1=NNC(C(=O)OC)C1c1ccccc1 (stereo not given),inactive
9,COCCCNCC1C(Oc2ccc(Cl)cc2)C(=O)N1c1ccccc1C (stereo not given),inactive
10,COc1ccc(C(=O)Nc2cc(C)c(NC(=O)c3ccccc3OC)cn2)cc1,inactive
11,COc1ccccc1-n1cc([C@@H]2C[C@H]3CN(c4ccccc4)C(=O)[C@]34CCCN24)cn1,inactive
12,COc1ccc2cc(C(N)=O)/c(=N\NC(=O)c3ccccc3)oc2c1,inactive
13,CCOC(=O)CNC(=O)CSc1nnc(NC(=O)c2ccc(C)cc2)s1,inactive
14,Nc1cc(=O)[nH]c(SCCSc2cc(Cl)ccc2Cl)n1,inactive
15,O=C(Nc1ccc(N2CCOCC2)cc1)c1cn2ccccc2n1,inactive
16,COc1cc(/C=C(\C#N)c2ccccn2)ccc1OCc1ccccc1Cl,inactive
17,CN(C)CCN(Cc1ccc(Cl)cc1)c1ccccn1,inactive
18,CCn1c2ccccc2c2cc(/C=N/n3c(C)nnc3C)ccc21,inactive
19,Cn1cccc1C(=O)OCC(=O)Nc1ccc2c(c1)OCO2,inactive
20,Cc1ccc2oc(C(=O)Nc3ccc(S(=O)(=O)Nc4onc(C)c4C)cc3)c(C)c2c1,inactive
21,O=C(CN1C(=O)c2ccccc2S1(=O)=O)c1ccc(F)c(F)c1,inactive
22,CC(=O)c1sc(NC(=O)C2COc3ccccc3O2)nc1C (stereo not given),inactive
23,Cc1ccccc1NC(=O)CN1C(=O)S/C(=C\c2cccn2-c2cccc(C(=O)O)c2)C1=O,inactive
24,O=C(O)/C=C/c1ccc2ccccc2n1,inactive
25,CCOC(=O)Nc1ccc2c(c1)N(C(=O)CN(C)C)c1ccccc1CC2,inactive
26,CCOCCCNC(=O)CN1C(=O)/C(=C\c2ccc(C)cc2)Sc2ccccc21,inactive
27,CCN(c1ccccc1)S(=O)(=O)c1ccc(Cl)c(NC(=O)Nc2ccc(Cl)cc2C#N)c1,inactive
28,COc1ccc(-c2csc3ncnc(NCCO)c23)cc1,inactive

row,Structure (SMILES),outcome
1,COC(=O)c1cc2n(n1)CCN(Cc1ccccc1Cl)C2=O,inactive
2,CC1CN(c2cc(=O)n(-c3ccccc3)c(=O)[nH]2)CC(C)O1 (stereo not given),inactive
3,CCc1cc2c(Sc3nc4ccccc4s3)ncnc2s1,inactive
4,Cc1nn(-c2ccccc2)c(Cl)c1C(=O)N1CCN(c2ncnc3c2cnn3-c2ccccc2)CC1,inactive
5,CC1(C)Cc2c(ccc3ccccc23)/C(=C/C(=O)N2CCCCC2)N1,inactive
6,COc1ccc(NC(=O)NCCN2CCc3ccccc3C2)cc1,inactive
7,COc1ccc2cc(-c3cc(C(=O)O)c4ccccc4n3)ccc2c1,inactive
8,Cc1cc2cc(CN(Cc3ccco3)S(=O)(=O)c3c(C)ccc4nsnc34)c(=O)[nH]c2cc1C,inactive
9,CCCN(CC)c1ncnc2[nH]ncc12,inactive
10,COc1ccc(/C=N/Nc2cc(OC)ncn2)cc1,inactive
11,CN(C)c1ccc(C=Cc2ccnc3c(O)cccc23)cc1,inactive
12,COc1ccc(CC(C)NCC(O)c2ccc(O)c(NC=O)c2)cc1 (stereo not given),inactive
13,COc1ccc(-n2c(SCC(=O)Nc3ccc4c(c3)OCO4)nc3c(c2=O)SCC3)cc1,inactive
14,CCOCCCn1cnc2c3cc(F)ccc3n(C)c2c1=O,inactive
15,CC(C)(C)n1nc(-c2ccc(Cl)cc2)c2c(N)ncnc21,inactive
16,CCc1ccc(/C=C2\SC(=S)N(CCCC(=O)NC3=NCCS3)C2=O)cc1,inactive
17,CCOc1cc(/C=C2/C(=N)N3N=C(CC)SC3=NC2=O)ccc1OC(=O)c1ccco1,inactive
18,COc1ccc(-c2cc(C(=O)N3CCCC3)no2)cc1,inactive
19,O=Cc1ccc(-c2cccs2)s1,inactive
20,COC(=O)c1ccc(CSc2nc3c(c(=O)n2-c2ccc(C)cc2)SCC3)o1,inactive
21,Cc1ccc(-n2cc(C(=O)c3ccccc3O)cn2)cc1,inactive
22,COc1ccc(C(=O)N=c2nc3ccccn3s2)cc1,inactive
23,CC(=O)c1cc(C(=O)Nc2ccc(C(=O)O)cc2)oc1C,inactive
24,COc1ccc(NC(=O)/C(C#N)=C/c2cc(C)n(-c3ccc(N4CCOCC4)c([N+](=O)[O-])c3)c2C)cc1,inactive
25,CCOC(=O)c1c(CSc2nc(C)cc(C)c2C#N)n(C)c2cc(Br)c(OC(C)=O)cc12,inactive
26,CCOc1ccc(Nc2ncnc3ccc([N+](=O)[O-])cc23)cc1,inactive
27,Cc1nc(SCC(=O)c2cccc([N+](=O)[O-])c2)n[nH]1,inactive
